The text below walks through data of ChEMBL document CHEMBL1157539, “Thousands of chemical starting points for antimalarial lead identification” (Nature, 2010).

Common to all, as to assay type: functional
In assay [1] the test system is Plasmodium falciparum. The assay is described as follows: GSK_TCMDC: Inhibition of Plasmodium falciparum 3D7 in whole red blood cells, using parasite LDH activity as an index of growth. Test compounds present at 2uM.
In assay [2] the test system is Plasmodium falciparum. The assay is described as follows: GSK_TCMDC: Inhibition of Plasmodium falciparum Dd2 in whole red blood cells, using parasite LDH activity as an index of growth. Test compounds present at 2uM.
The subject of assay [3] is HepG2. Nature of the assay: GSK_TCMDC: Percent inhibition of human HepG2 cell line. Test compounds present at 10uM.

For the molecule `CC(C)C[C@@H](C(=O)N[C@H](C(=O)Nc1nccs1)C(C)(C)C)[C@H](CCC(F)(F)F)N(O)C=O`, the Inhibition in assay [1] came out at 97%; in assay [2] it was 71%; in assay [3] it was 11%.

`N#Cc1ccc(N2CCN(C(=O)c3cccc(-c4noc(C(F)(F)F)n4)c3)CC2)nc1`: the Inhibition in assay [1] worked out at 84%; in assay [2] it was 58%; in assay [3], 18%.

On to `C[C@H](Cc1ccc(S(=O)(=O)c2ccc(C[C@@H](C)NC[C@H](O)c3cccc(Cl)c3)cc2)cc1)NC[C@H](O)c1cccc(Cl)c1.Cl`, for which the Inhibition is 99% in assay [1], 98% in assay [2] and 100% in assay [3].

As to `C=C[C@H]1CN(CCCCCCC)CC[C@H]1C[C@@H](Cc1ccnc2ccc(OC)cc12)OC(=O)[C@](OC)(c1ccccc1)C(F)(F)F`, the figures for the Inhibition in assay [1], in assay [2] and in assay [3] were 96%, 96% and 12%, respectively.

For `Cc1cc(NC2CCN(CC3CCCCC3)C2)nc(Nc2ccc(Br)cc2)n1` (stereo not given), the results for the Inhibition in assay [1], in assay [2] and in assay [3] were 100%, 83% and 22%, respectively.

Turning to `O=C(Nc1cccc(-c2nn3ccccc3c2-c2ccnc(Nc3cccc(N4CCCC4=O)c3)n2)c1)c1cc(F)ccc1F`, the values for the Inhibition in assay [1], in assay [2] and in assay [3] were 99%, 51% and 59%, respectively.

With `CC(C)C1C(O)=C(c2ccc3ccccc3c2)C(=O)N1Cc1ccsc1` (stereo not given), the Inhibition is recorded as 88% in assay [1], 82% in assay [2] and 11% in assay [3].

As to `CN(C)CCCN(C)C(=O)c1cc2cc(-c3ccccc3)ccc2n1S(=O)(=O)c1ccccc1.Cl`, the Inhibition in assay [1] worked out at 98%; in assay [2], 66%; in assay [3], 29%.

For `Cc1c(C(=O)NCc2ccncc2)sc2nc(-c3cccc([N+](=O)[O-])c3)cn12`, the values for the Inhibition in assay [1], in assay [2] and in assay [3] were 97%, 29% and 18%, respectively.

For `Br.CCCc1cccc(C)c1OCCCON1C(=N)N=C(N)NC1(C)C`, the Inhibition is recorded as 95% in assay [1], 96% in assay [2] and 57% in assay [3].

Consider `CO/C(=C\C=C\c1cc2cc(Cl)c(Cl)cc2[nH]1)C(=O)NCCCNCCN(C)c1ccccc1`, for which the values for the Inhibition in assay [1], in assay [2] and in assay [3] were 100%, 55% and 33%, respectively.

As to `C=CCOC(=O)N1CCC(CNCc2ccc(-c3cccc(-c4nc5cc(F)ccc5[nH]4)c3)cc2)C1.O=C(O)C(F)(F)F` (stereo not given), the Inhibition amounted to 100% in assay [1], 99% in assay [2] and 26% in assay [3].

As for `O=C(NC1CC1)c1ccc(N2CCC(Cc3ccccc3)CC2)c([N+](=O)[O-])c1`, the Inhibition in assay [1] is reported as 96%; in assay [2], 83%; in assay [3], 12%.

As to `Cc1cc(N2CCOCC2)nc(Nc2ccc(NC(=O)Nc3ccc(F)cc3)cc2)n1`, the Inhibition in assay [1] was determined as 100%; in assay [2] it was 34%; in assay [3] it was 35%.

Regarding `CNC(=O)C(NC(=O)c1ccccc1C(=O)OC)c1ccccc1` (stereo not given), the Inhibition is on record as 96% in assay [1], 2% in assay [2] and 4% in assay [3].

With `Cc1cc(N2CCOCC2)nc2ccc(NC(=O)c3cccc([N+](=O)[O-])c3)cc12`, the Inhibition in assay [1] was determined as 97%; in assay [2], 37%; in assay [3], 0%.

For the molecule `CCCCCCCCNCC(O)c1cc(-c2ccc(Cl)cc2)nc2cc(C)ccc12` (stereo not given), the Inhibition in assay [1] amounted to 99%; in assay [2] it was 99%; in assay [3], 0%.

Take `CCCN(CC1CC1)c1ncc(-c2cccc(CNCCC3CCCN3C)c2)cn1` (stereo not given): the results for the Inhibition in assay [1], in assay [2] and in assay [3] were 98%, 43% and 77%, respectively.

For `Cc1cc(N[C@@H](CC(C)C)C(=O)NC2CCCC2)nc(NCCc2ccc(F)cc2)n1.O=C(O)C(F)(F)F`, the Inhibition in assay [1] is 100%; in assay [2], 47%; in assay [3], 15%.

`Cc1ccccc1C1CCN(C2CCC(NC(=O)/C=C/c3cccc(F)c3)CC2)CC1` (stereo not given): the Inhibition in assay [1] is given as 84%; in assay [2], 38%; in assay [3], 46%.

In the case of `CN1CCC(N2CCN(Cc3cccc(-c4ccc(-c5nc6cc(F)ccc6[nH]5)cc4)c3)CC2)CC1.O=C(O)C(F)(F)F`, the Inhibition is listed as 100% in assay [1], 100% in assay [2] and 92% in assay [3].

For `O=C1Nc2cccc3c2C1(CCCCCN1CCC(c2c[nH]c4ccncc24)CC1)CCC3` (stereo not given), the Inhibition was 95% in assay [1], 3% in assay [2] and 8% in assay [3].

Regarding `O=C(c1cccc(Br)c1)N1CCN(c2ccc([N+](=O)[O-])c(NC3CC3)c2)CC1`, the figures for the Inhibition in assay [1], in assay [2] and in assay [3] were 99%, 100% and 5%, respectively.

`COc1ccc(CNC2CCN(C)CC2)cc1-c1ccc(S(=O)(=O)NC2CCC2)c(F)c1.O=C(O)C(F)(F)F`: the results for the Inhibition in assay [1], in assay [2] and in assay [3] were 100%, 97% and 96%, respectively.

For `O=C(Nc1ccc(OC2CCN(Cc3ccccc3)CC2)c(Cl)c1)c1ccco1.O=C(O)C(F)(F)F`, the Inhibition in assay [1] is given as 96%; in assay [2], 96%; in assay [3], 8%.

As for `O=C(c1ccc(Cl)cc1Cl)N1CCCC(C(F)(F)F)C1` (stereo not given), the Inhibition in assay [1] is recorded as 95%; in assay [2], 47%; in assay [3] it was 6%.

On to `CN1CCC(C(=O)Nc2ccc(-c3cccc(-c4nc5cc(F)ccc5[nH]4)c3)cc2)CC1`, for which the Inhibition worked out at 100% in assay [1], 5% in assay [2] and 19% in assay [3].

Regarding `Cc1ccc(NC(=O)c2ccc3ncccc3c2)cc1OC1CCN(Cc2ccco2)C1.O=C(O)C(F)(F)F` (stereo not given), the Inhibition in assay [1] was 86%; in assay [2], 42%; in assay [3], 9%.

In the case of `O=C(C=Cc1ccc(Cl)c(Cl)c1)NCCCCCN1CCCC(CCCNC(=O)c2cccs2)C1` (stereo not given), the Inhibition in assay [1] amounted to 89%; in assay [2], 0%; in assay [3], 24%.

For the molecule `Cc1nc(-c2ccc(-c3ccc(C(=O)Nc4ccc(I)c(OCC5CCCN5C)c4)cc3)c(C)c2)no1.Cl` (stereo not given), the Inhibition in assay [1] is 97%; in assay [2] it was 39%; in assay [3], 100%.
